The source made the active and inactive calls.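 The calls were made as follows: active = Gaucher patient macrophages show a phagocytic index close to or matching that of healthy macrophages; inactive = the rest.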
Assay: Extended Characterization of Activators of N370S glucocerebrosidase as a Potential Chaperone Treatment of Gaucher Disease: Phagocytosis Index
Conditions: Gaucher iPSC macrophages, phagocytosis of fluorescent E. coli particles
From the text: Glucocerebrosidase (GCase) catalyzes the hydrolysis of beta-glucocerebroside (GC) to glucose and ceramide in lysosomes. Mutations in the glucocerebrosidase gene result in Gaucher disease, an autosomal recessive lysosomal storage disorder. Many of the mutations encountered in patients with Gaucher disease are missense alterations that may cause misfolding, decreased stability and/or mistrafficking of this lysosomal protein. […] These inhibitors include iminosugar analogs and other inhibitors that were discovered as part of previous work. However, the enhancement of enzyme activity by the chaperone action of an enzyme inhibitor must be balanced against the direct inhibition of the enzyme. […] In this extended characterization of our probe, we have further characterized the activity of probes in relevant models of Gaucher disease. This assay examine phagocytosis in patient-derived macrophages following compound incubation. NIH Chemical Genomics Center [NCGC] NIH Molecular Libraries Probe Production Centers Network [MLPCN] MLPCN Grant: MH086442 Assay Submitter (PI): Ellen Sidransky, NHGRI
HMacs and iMacs, plated in black 96-well clear bottom plates, were treated, washed and incubated for 2 hrs with 100 µl of fluorescein-labeled E. coli BioParticles (Vybrant Phagocytosis Assay, Invitrogen).

Row | Compound | outcome
1 | C#Cc1ccc(NC(=O)c2cnn3c(C)cc(C)nc23)cc1 | active; similar to control
